High-throughput results: PubChem, National Center for Advancing Translational Sciences (NCATS)
The list is not random: actives were taken first. Their share in the collection is about 0.92%.
FEN1 inhibitor: blocks human flap endonuclease 1; 0.35% of 390,000 active; Potency, µM (highest dose often 114 µM), hits mostly inhibitors; Recombinant FEN1 flap cleavage, fluorescence, 15 min; P39748; further: nearly all actives have a fitted effect of over 65% in size
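FEN1 at 10 nM preincubated with compounds 15 min at room temperature, then flap DNA substrate added at 50 nM final. Signal read at 0 and 15 min; concentration-response fitted with four-parameter Hill equation.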
RECQ1 inh: RECQ1 (human) helicase inhibition; RECQ1 DNA unwinding, red fluorescence kinetic read; Potency, µM (series often up to 57.3 µM), most hits filed as inhibitors; AID 2549; P46063; 0.54% of 240,000 active; further: nearly all actives have a fitted effect of over 30% in size
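RECQ1T1 50 nM; forked duplex (20 bp + 30-nt ss tails) 200 nM, ATP 2 mM final; pH 8.0, 2 mM MgCl2, 2.5 ug/ml poly(dI-dC); 15 min compound preincubation; discontinuous kinetic read over 2 h at RT.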
APEX1 inh: blocks human APE1 abasic DNA cleavage; P27695; recombinant APE1, TAMRA/BHQ-2 abasic DNA cleavage fluorescence; Potency, µM (top dose mostly 65.8 µM), most hits filed as inhibitors; 0.35% of 350,000 active; further: nearly all actives have a fitted effect of over 55% in size
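Quantitative HTS: incision of a TAMRA/BHQ-2 double-stranded substrate bearing a tetrahydrofuran abasic site by 0.75 nM APE1 raises fluorescence. Substrate 50 nM final, added after 15 min compound preincubation at room temperature; progress as third-minus-first kinetic read difference.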
BLM inh-1: inhibitors of human Bloom syndrome helicase BLM; Potency, µM (doses to about 56.1 µM), hits mostly inhibitors; 0.2% of 350,000 active; recombinant BLM DNA unwinding, fluorescence dequenching; further: nearly all actives have a fitted effect of over 35% in size
TDP1 inh: blocks human tyrosyl-DNA phosphodiesterase 1; 0.28% of 350,000 active; Potency, µM (highest dose often 130 µM), hits mostly inhibitors; recombinant TDP1, AlphaScreen DNA substrate cleavage; Q9NUW8; AID 485290; further: nearly all actives have a fitted effect of over 40% in size
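Here, a 5' biotin and 3' phosphotyrosine-FITC DNA oligonucleotide reports Tdp1 activity: intact substrate bridges AlphaScreen beads, while cleavage leaves a 3' phosphate and drops signal. All incubations at room temperature.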
BLM inh-2: BLM (human) helicase inhibition, confirmation. Potency, µM, actives largely listed as inhibitors. AID 2585. BLM DNA unwinding, fluorescence quenching, biochemical. shares compounds with BLM inh-1. 40% of 220 active;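 further: strand separation dequenches TAMRA so unwinding raises red fluorescence; series mostly up to about 69 µM; nearly all actives have a fitted effect of over 45% in size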
Of the large screens only hits and unclear results are named; the others gave an inactive call (follow-up assays come after a bar, where shown). The call rests on the fitted dose curve; in most records, active means well fitted curve in the direction sought with a large enough effect; inconclusive means small, poorly fitted or top-dose-only effect, or another doubt; inactive means no such curve, though single readings can be large; an effect the other way counts as inactive or inconclusive.

Cc1cc[n+](-c2[nH]c(=O)sc2/C=N/N=C(\[O-])CCn2c3ccccc3c3ccccc32)cc1	none
O=C(CSc1n[nH]c(=O)[nH]c1=O)Nc1ccc2c(c1)C(=O)c1ccccc1C2=O	FEN1 inhibitor 28µM, APEX1 inh inconclusive, BLM inh-1 13µM (no result: TDP1 inh) | BLM inh-2 16µM
CC(C)CN(C(=O)COC(=O)c1cc2c(s1)CCC2)C1CCS(=O)(=O)C1 (configuration not stated)	FEN1 inhibitor inconclusive, RECQ1 inh inconclusive, APEX1 inh 13µM, BLM inh-1 25µM, TDP1 inh 13µM | BLM inh-2 inconclusive
CCn1cc(C(=O)O)c(=O)c2cc(F)c(N3CCN(S(=O)(=O)c4ccc(Br)cc4)CC3)cc21	none (no result: FEN1 inhibitor)
CCOc1ccc(-c2nc(SCC(=O)Nc3cc(F)ccc3F)n3[nH]c(=O)cc3n2)cc1	BLM inh-1 10µM (no result: RECQ1 inh, APEX1 inh, TDP1 inh) | BLM inh-2 11µM
Cc1ccc(-c2nn3c(-c4ccccc4)nnc3c3ccccc23)cc1	none (no result: RECQ1 inh, APEX1 inh)
Nc1c(C(=O)NC2CC2)sc2nc3c(c(-c4ccco4)c12)CC/C3=C/c1ccco1	FEN1 inhibitor 5.6µM, BLM inh-1 5.6µM | BLM inh-2 inconclusive
Cc1ccc(NC(=O)Cn2cc(S(=O)(=O)c3ccccc3)c(=O)c3cc4c(cc32)OCO4)cc1	none (no result: RECQ1 inh, APEX1 inh)
COc1ccccc1-c1nn2c(-c3cc(-c4ccccc4)n[nH]3)nnc2s1	none (no result: RECQ1 inh, APEX1 inh, BLM inh-1)
O=C(CSc1nc2c([nH]c3ccccc32)c(=O)n1-c1ccc(Cl)cc1)NCC1CCCO1 (configuration not stated)	none (no result: RECQ1 inh, APEX1 inh)
O=C(O)C1CSC(c2ccco2)N1 (configuration not stated)	FEN1 inhibitor inconclusive, RECQ1 inh 32µM, APEX1 inh 14µM, BLM inh-1 25µM (no result: TDP1 inh) | BLM inh-2 inactive
O=C(CSc1ccccn1)Nc1ccc2c(c1)C(=O)c1ccccc1C2=O	FEN1 inhibitor inconclusive, APEX1 inh inconclusive, BLM inh-1 25µM, TDP1 inh 22µM | BLM inh-2 inconclusive
Cc1ccc(-c2nn3c(C)nnc3s2)cc1NC(=O)c1ccc(Br)o1	none
Cc1ccc(NC2=CC(=O)c3sc(C)nc3C2=O)cc1	APEX1 inh inconclusive, BLM inh-1 7.9µM (no result: FEN1 inhibitor) | BLM inh-2 20µM
O=c1[nH]nc(CNc2ccc(C(F)(F)F)cc2)c2ccccc12	none
Cc1cc(-c2ccccc2)[nH]c(=O)c1C#N	none
Cc1ccc(-c2nc(NC(=O)CSc3cc(C)c4ccccc4n3)ns2)cc1	FEN1 inhibitor inconclusive, APEX1 inh inconclusive, BLM inh-1 6.3µM | BLM inh-2 18µM
N#C/C(=C\c1ccc(OC(=O)c2cccs2)cc1)c1nc2ccccc2[nH]1	BLM inh-1 20µM | BLM inh-2 inactive
O=C1CCCC(O)=C1N=Nc1ccc2c(c1)OCO2	none
CCCCNc1nc(Oc2ccc(=O)n(C)n2)nc(N(C)C)n1	none (no result: RECQ1 inh, APEX1 inh)
CCn1ncc(Br)c1C(=O)Nc1ccc(C(=O)OC(C)C)cc1	BLM inh-1 3.5µM | BLM inh-2 inconclusive
Cc1cc2cc(C(c3nnnn3Cc3ccco3)N3CCCCC3)c(=O)[nH]c2cc1C (configuration not stated)	none
CCN(c1ccccc1)S(=O)(=O)c1cc(NC(=O)CSc2n[nH]c(=O)[nH]c2=O)ccc1Cl	none
CCOCCCNC(=O)c1cc2c(-c3ccc(OC)c(OC)c3)nn(C)c2s1	FEN1 inhibitor inconclusive (no result: RECQ1 inh, APEX1 inh)
Cc1ccc(-c2nn3c(C)nnc3s2)cc1NC(=O)c1ccc(-c2ccc(Cl)cc2Cl)o1	FEN1 inhibitor 56µM, BLM inh-1 11µM (no result: TDP1 inh) | BLM inh-2 7.3µM
CCOc1ccc(-c2nc(SCC(=O)Nc3ccc(C)c(C)c3)n3[nH]c(=O)cc3n2)cc1	FEN1 inhibitor inconclusive, BLM inh-1 14µM (no result: RECQ1 inh, APEX1 inh) | BLM inh-2 18µM
CN(C)[C@H]1C(=O)C(C(=O)NCN2CCCC2)=C(O)[C@]2(O)C(=O)C3=C(O)c4c(O)cccc4[C@](C)(O)[C@H]3C[C@H]12	BLM inh-1 14µM, TDP1 inh 0.2µM (no result: FEN1 inhibitor, RECQ1 inh, APEX1 inh) | BLM inh-2 20µM
O=Cc1cccn1-c1cccc([N+](=O)[O-])c1	none
CN(C)C1CCc2[nH]c3ccc(NC(=O)c4ccc(F)cc4)cc3c2C1 (configuration not stated)	none (no result: FEN1 inhibitor)
